Laboratory results taken from PubChem BioAssay (Tox21).
Values joined by “and” are separate entries in the source; they are usually repeats but may differ in a detail not shown here. Identical values can stand only once. A number with no mark means an inactive call. Results filed as inconclusive are left out. Where a call stands in place of a potency, no number is given. Active and inactive are the calls of the source. Unless noted, the call rests on the fitted dose curve; in most records, active means well fitted curve in the direction sought with a large enough effect in the repeat runs; inconclusive means weak or mixed curves; inactive means no such curve, though single readings can be large; an effect the other way counts as inactive or inconclusive.

Experiments:
[1] = target: Progesterone receptor (Homo sapiens) (UniProt P06401); assay: qHTS assay to identify small molecule antagonists of the progesterone receptor (PR) signaling pathway (AID 1346795; active means well fitted inhibition curve with a large enough effect in the signal ratio in the repeat runs, not every such curve was filed as active; the % refers to the signal ratio; further: potency means the concentration at half of the fitted maximal effect)
Sequence of Progesterone receptor (Homo sapiens) (P06401 whole entry, looked up): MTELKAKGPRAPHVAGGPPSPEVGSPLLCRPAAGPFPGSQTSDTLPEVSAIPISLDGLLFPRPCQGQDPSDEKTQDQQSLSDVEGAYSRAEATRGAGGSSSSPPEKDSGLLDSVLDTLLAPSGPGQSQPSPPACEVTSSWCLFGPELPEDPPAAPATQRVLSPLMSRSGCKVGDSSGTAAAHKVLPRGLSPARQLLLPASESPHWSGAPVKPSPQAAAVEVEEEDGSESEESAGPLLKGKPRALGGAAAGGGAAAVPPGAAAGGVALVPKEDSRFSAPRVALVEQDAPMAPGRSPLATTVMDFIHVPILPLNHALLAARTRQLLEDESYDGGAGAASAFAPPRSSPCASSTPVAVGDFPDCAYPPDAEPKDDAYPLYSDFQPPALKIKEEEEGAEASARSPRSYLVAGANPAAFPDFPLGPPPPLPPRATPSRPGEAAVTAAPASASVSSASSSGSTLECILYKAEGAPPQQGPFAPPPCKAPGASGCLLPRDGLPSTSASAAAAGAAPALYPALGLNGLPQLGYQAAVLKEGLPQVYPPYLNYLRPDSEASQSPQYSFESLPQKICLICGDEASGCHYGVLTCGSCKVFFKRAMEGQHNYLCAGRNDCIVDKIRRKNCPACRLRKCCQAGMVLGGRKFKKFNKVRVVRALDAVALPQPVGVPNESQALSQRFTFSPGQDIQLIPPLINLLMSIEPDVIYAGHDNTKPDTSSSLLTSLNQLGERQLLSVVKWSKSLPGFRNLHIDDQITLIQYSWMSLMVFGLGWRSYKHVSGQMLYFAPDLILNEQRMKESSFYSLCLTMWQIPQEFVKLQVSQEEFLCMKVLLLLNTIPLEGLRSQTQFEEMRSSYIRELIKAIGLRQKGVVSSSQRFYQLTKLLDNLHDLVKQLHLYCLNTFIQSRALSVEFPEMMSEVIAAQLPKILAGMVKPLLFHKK
Summary of the method: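 After 6 hr plating at 37C in 2% stripped-serum medium, PR-UAS-bla HEK293T cells got compounds, then 1 nM R5020. Sixteen hours later, LiveBLAzer substrate was applied for 2 hr at room temperature and fluorescence was recorded.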

[2] = qHTS assay to identify small molecule antagonists of the progesterone receptor (PR) signaling pathway - cell viability counter screen (AID 1346798); further: series mostly up to about 92 µM; nearly all actives have a fitted effect of over 50% in size
Summary of the method: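 Viability was determined by ATP-based luminescence (CellTiter-Glo) in PR-UAS-bla HEK293T cells cultured in 2% charcoal-stripped serum and incubated 16 hr with compounds under R5020 stimulation.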

[3] = qHTS assay to identify small molecule antagonists of the TGF-beta/Smad signaling pathway - cell viability counter screen (AID 1346824); further: nearly all actives have a fitted effect of over 50% in size
Summary of the method: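 SBE-bla HEK 293T cells were plated overnight at 37 C, then given compounds in DMSO plus TGF-beta1 (added as 0.25 ng/mL solution) for 5 hr. After the bla read, CellTiter-Glo was added to the same wells and luminescence read after 30 min at room temperature.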

[4] = qHTS assay to identify small molecule agonists of the TGF-beta/Smad signaling pathway - cell viability counter screen (AID 1346829); further: top concentration of the series differs between compounds; nearly all actives have a fitted effect of over 45% in size
Summary of the method: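 Same-well cytotoxicity: CellTiter-Glo added after the 2 hr room-temperature beta-lactamase substrate step, luminescence measured 30 min later; cells had 5 hr of compound at 37 C.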

[5] = target: Thyrotropin-releasing hormone receptor (Homo sapiens) (UniProt P34981); assay: qHTS assay to identify small molecule antagonists of the thyrotropin-releasing hormone receptor (TRHR) signaling pathway (AID 1346877; active means well fitted inhibition curve with a large enough effect in the repeat runs, not every such curve was filed as active; further: series mostly up to about 51 µM)
Sequence of Thyrotropin-releasing hormone receptor (Homo sapiens) (P34981 whole entry, looked up): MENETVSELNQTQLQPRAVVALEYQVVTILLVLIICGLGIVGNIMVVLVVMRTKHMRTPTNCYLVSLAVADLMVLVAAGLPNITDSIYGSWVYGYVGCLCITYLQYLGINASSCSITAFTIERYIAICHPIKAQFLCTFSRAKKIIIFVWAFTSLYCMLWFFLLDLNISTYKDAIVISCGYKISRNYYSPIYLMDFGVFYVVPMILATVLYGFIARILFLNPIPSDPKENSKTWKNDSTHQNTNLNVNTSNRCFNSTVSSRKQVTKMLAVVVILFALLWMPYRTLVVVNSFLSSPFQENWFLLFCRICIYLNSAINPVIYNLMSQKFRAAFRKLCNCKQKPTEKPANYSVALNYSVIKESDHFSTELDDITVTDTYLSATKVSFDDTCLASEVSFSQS
Summary of the method: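 TRHR-expressing HEK293 cells loaded with calcium dye for 2 h at 37 C; compounds pre-incubated 5 min at room temperature before TRH challenge at 1 nM final. Intracellular calcium fluorescence read kinetically for 3 min; 15 concentrations in triplicate.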

[6] = target: Thyrotropin-releasing hormone receptor (Homo sapiens) (UniProt P34981); assay: qHTS assay to identify small molecule agonists of the thyrotropin-releasing hormone receptor (TRHR) signaling pathway (AID 1346891; calls by dose curve; further: series mostly up to about 58 µM)
Summary of the method: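 Kinetic fluorescence (3 min, 1 s intervals) reported intracellular calcium after compound transfer onto TRHR-Hek293 cells pre-loaded with dye for 2 h at 37 °C.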

[7] = Human pregnane X receptor (PXR) small molecule agonists, qHTS cell viability counter screen (AID 1346977); further: nearly all actives have a fitted effect of over 50% in size; further: potency means the concentration at half of the fitted maximal effect
Summary of the method: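 HepG2 cells stably carrying the PXR-Luc reporter are cultured with 5% charcoal-stripped FBS and treated with compounds for 24hr. CellTiter-Fluor is added at 23hr and fluorescence is read after 1hr.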

[8] = Caspase-3/7 induction in HepG2 cells by small molecules, qHTS assay (AID 1346978); further: nearly all actives have a fitted effect of over 15% in size; further: potency means the concentration at half of the fitted maximal effect
Summary of the method: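 Wild-type HepG2 cells (2,000/well) were settled 5 h at 37 C, 5% CO2, then exposed to compounds in DMSO for 17 h. Caspase-3/7 activity was read by luminescence 30 min after adding Caspase-Glo 3/7 reagent at room temperature.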

[9] = Caspase-3/7 induction in CHO-K1 cells by small molecules, qHTS assay (AID 1346980); further: nearly all actives have a fitted effect of over 15% in size; further: potency means the concentration at half of the fitted maximal effect
Summary of the method: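 Wild-type cells were seeded at 1,500 per well and settled 5 hr at 37 C, 5% CO2, then exposed to DMSO-dissolved compounds for 17 hr. Caspase-Glo 3/7 reagent was added, and luminescence was read after 30min at room temperature.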

[10] = target: Nuclear receptor subfamily 1 group I member 2 (Homo sapiens) (UniProt O75469); assay: Human pregnane X receptor (PXR) small molecule agonists, qHTS assay (AID 1346982); further: nearly all actives have a fitted effect of over 35% in size; further: potency means the concentration at half of the fitted maximal effect
Sequence of Nuclear receptor subfamily 1 group I member 2 (Homo sapiens) (O75469 whole entry, looked up): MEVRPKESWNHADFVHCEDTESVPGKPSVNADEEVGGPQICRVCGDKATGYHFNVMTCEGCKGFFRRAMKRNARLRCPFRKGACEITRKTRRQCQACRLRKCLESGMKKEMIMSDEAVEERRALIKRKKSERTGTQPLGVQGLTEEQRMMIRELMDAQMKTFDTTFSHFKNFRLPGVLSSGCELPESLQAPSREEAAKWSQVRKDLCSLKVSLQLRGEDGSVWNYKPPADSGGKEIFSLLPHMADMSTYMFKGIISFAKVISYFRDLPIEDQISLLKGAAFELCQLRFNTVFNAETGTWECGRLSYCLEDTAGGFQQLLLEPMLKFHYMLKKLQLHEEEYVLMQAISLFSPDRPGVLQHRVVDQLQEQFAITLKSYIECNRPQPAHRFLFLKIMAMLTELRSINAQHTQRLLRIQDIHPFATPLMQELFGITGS
Summary of the method: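 PXR-Luc HepG2 reporter cells (CYP3A4-driven luciferase) in 5% charcoal-stripped FBS medium, plated 5 h before compound addition, then treated 24 h at 37C. Luciferase read by ONE-Glo luminescence after 30 min at room temperature.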

[11] = target: Cytochrome P450 2D6 (Homo sapiens) (UniProt P10635); assay: Cytochrome P450 Family 2 Subfamily D Member 6 (CYP2D6) small molecule antagonists: luciferase reporter qHTS assay (AID 1671196); further: nearly all actives have a fitted effect of over 50% in size; further: potency means the concentration at half of the fitted maximal effect
Sequence of Cytochrome P450 2D6 (Homo sapiens) (P10635 whole entry, looked up): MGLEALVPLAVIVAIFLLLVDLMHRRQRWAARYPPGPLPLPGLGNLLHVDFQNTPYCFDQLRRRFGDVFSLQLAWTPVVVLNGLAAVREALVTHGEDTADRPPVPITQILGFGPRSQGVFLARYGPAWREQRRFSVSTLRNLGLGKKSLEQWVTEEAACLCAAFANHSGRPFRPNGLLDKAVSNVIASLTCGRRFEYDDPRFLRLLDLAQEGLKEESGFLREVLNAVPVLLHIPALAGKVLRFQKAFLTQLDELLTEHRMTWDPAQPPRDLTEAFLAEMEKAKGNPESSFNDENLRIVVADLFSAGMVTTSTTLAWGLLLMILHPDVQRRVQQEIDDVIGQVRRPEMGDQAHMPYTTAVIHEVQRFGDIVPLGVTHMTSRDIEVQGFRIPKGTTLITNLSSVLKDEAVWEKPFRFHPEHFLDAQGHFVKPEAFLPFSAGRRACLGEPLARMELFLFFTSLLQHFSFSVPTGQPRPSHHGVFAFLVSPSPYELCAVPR
Summary of the method: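 Cell-free P450-Glo system: CYP2D6 with proluciferin substrate was pre-incubated with compound for 10 min, then reacted with NADPH regeneration for 1 h at room temperature. Luciferin product was detected after 20 min, and data were reported as relative luminescence units.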

[12] = qHTS assay to identify small molecule agonists of the progesterone receptor (PR) signaling pathway - cell viability counter screen (AID 1346799; calls by dose curve; further: nearly all actives have a fitted effect of over 45% in size)
Summary of the method: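 Viability was scored by ATP luminescence (CellTiter-Glo, 30 min, room temperature) in the same wells used for the reporter readout, after 16 hr compound exposure of PR-UAS-bla HEK293T cells.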

[13] = Caspase-3/7 induction in CHO-K1 cells by small molecules, qHTS cell viability counter screen (AID 1346979); further: nearly all actives have a fitted effect of over 35% in size; further: potency means the concentration at half of the fitted maximal effect
Summary of the method: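 Seeding: 1,500 CHO-K1 cells/well. Rest: 5hr, 37C. Treatment: compounds in DMSO, 16hr. Read: CellTiter-Fluor, 1hr, fluorescence.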

[14] = Caspase-3/7 induction in HepG2 cells by small molecules, qHTS cell viability counter screen (AID 1346981); further: nearly all actives have a fitted effect of over 30% in size; further: potency means the concentration at half of the fitted maximal effect
Summary of the method: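 Wild-type HepG2 cells, 2,000/well, settled 5 hr at 37 C, 5% CO2 before compound addition. Viability read by CellTiter-Fluor fluorescence, reagent added after 16 hr compound exposure, then 1 hr at 37C, in the same wells as the caspase read.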

[15] = target: Nuclear receptor subfamily 1 group I member 2 (Rattus norvegicus) (UniProt Q9R1A7); assay: Rat pregnane X receptor (rPXR) activation by small molecules, qHTS assay (AID 1346983); conditions: rPXR luciferase reporter cells, One-Glo luminescence, 24 h; hits give high values; further: nearly all actives have a fitted effect of over 20% in size
Sequence of Nuclear receptor subfamily 1 group I member 2 (Rattus norvegicus) (Q9R1A7 whole entry, looked up): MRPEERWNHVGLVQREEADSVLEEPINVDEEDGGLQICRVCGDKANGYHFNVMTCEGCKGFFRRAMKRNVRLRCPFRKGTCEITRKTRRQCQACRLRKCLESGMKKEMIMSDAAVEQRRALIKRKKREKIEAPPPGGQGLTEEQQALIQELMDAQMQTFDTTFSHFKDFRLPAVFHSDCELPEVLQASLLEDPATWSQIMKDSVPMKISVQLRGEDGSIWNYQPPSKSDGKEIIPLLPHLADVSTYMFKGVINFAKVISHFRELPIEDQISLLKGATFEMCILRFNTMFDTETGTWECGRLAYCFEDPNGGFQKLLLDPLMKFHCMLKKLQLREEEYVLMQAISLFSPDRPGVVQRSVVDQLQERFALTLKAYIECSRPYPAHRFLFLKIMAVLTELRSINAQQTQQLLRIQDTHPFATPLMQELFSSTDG
Summary of the method: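 Cell-based rPXR luciferase reporter assay, 2,000 cells per well, rested 5hr at 37 C before compound addition in DMSO, then 24 hr at 37 C. One-Glo reagent was added and luminescence read after 30 min at room temperature.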

[16] = target: Cytochrome P450 2C19 (Homo sapiens) (UniProt P33261); assay: Cytochrome P450 Family 2 Subfamily C Member 19 (CYP2C19) small molecule antagonists: luciferase reporter qHTS assay (AID 1671197); further: nearly all actives have a fitted effect of over 65% in size; further: potency means the concentration at half of the fitted maximal effect
Sequence of Cytochrome P450 2C19 (Homo sapiens) (P33261 whole entry, looked up): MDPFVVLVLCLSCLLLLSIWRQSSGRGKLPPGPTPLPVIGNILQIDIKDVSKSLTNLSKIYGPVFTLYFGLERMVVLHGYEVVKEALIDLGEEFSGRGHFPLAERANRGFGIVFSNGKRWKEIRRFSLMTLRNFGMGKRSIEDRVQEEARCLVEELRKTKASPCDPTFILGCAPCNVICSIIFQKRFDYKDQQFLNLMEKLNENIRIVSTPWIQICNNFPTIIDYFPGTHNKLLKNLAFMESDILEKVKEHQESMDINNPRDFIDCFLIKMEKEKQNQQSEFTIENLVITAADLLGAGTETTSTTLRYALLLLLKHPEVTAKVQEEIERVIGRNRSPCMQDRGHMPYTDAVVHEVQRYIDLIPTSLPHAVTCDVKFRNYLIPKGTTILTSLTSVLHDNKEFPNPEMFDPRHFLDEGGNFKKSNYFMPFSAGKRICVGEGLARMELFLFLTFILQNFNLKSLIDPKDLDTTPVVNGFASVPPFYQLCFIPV
Summary of the method: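 Quantitative high-throughput screen of the Tox21 library using CYP2C19 with proluciferin substrate. Reaction: NADPH regeneration, 37C, 1 h, after 10 min compound preincubation at room temperature. Readout: luminescence.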

[17] = target: Progesterone receptor (Homo sapiens) (UniProt P06401); assay: qHTS assay to identify small molecule agonists of the progesterone receptor (PR) signaling pathway (AID 1346784; calls by dose curve; further: nearly all actives have a fitted effect of over 30% in size; further: potency means the concentration at half of the fitted maximal effect)
Summary of the method: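 The screen uses PR-UAS-bla HEK 293T cells in charcoal-stripped serum (2%). Compounds are applied for 16 hr at 37C after a 6 hr pre-incubation, and reporter activity is detected with a FRET beta-lactamase substrate after 2 hr at room temperature.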

[18] = qHTS assay to identify small molecule agonists of the TGF-beta/Smad signaling pathway (AID 1346859; active means well fitted activation curve with a large enough effect in the signal ratio in the repeat runs, not every such curve was filed as active; the % refers to the signal ratio; further: series mostly up to about 77 µM)
Summary of the method: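 Dual-wavelength fluorescence (460/530 nm emission) quantified beta-lactamase expression under the Smad binding element in HEK 293T cells following 5 hr compound treatment at 37 C.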

[19] = target: Nuclear receptor subfamily 1 group I member 2 (Homo sapiens) (UniProt O75469); assay: CYP3A4 induction through human pregnane X receptor (PXR) by small molecules, qHTS assay (AID 1346984); further: nearly all actives have a fitted effect of over 40% in size
Summary of the method: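 DPX-2 HepG2 cells carrying a PXR response element and CYP3A4-promoter luciferase construct, treated with compounds 24 hr at 37C. Then P450-Glo CYP3A4 Luciferin-IPA substrate (3uM final) for 3 hr at 37C, One-Glo added, luminescence read.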

[20] = target: Nuclear receptor subfamily 1 group I member 2 (Homo sapiens) (UniProt O75469); assay: Human pregnane X receptor (PXR) activation by small molecules, qHTS assay (AID 1346985); further: nearly all actives have a fitted effect of over 40% in size
Summary of the method: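 DPX-2 cells (HepG2 co-transfected with a PXR response element and a CYP3A4-promoter luciferase construct) were seeded at 2,000 per well, rested 5 hr at 37C, then exposed to DMSO-dissolved compounds for 24 hr. Activation was read as luciferase luminescence.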

SMILES: Cc1cc(=O)oc2cc(O)cc(O)c12
- Potency [1]: inactive
- Potency [2]: inactive
- Potency [3]: inactive
- Potency [4]: inactive
- Potency [5]: inactive
- outcome [6]: inactive
- Potency [7]: inactive
- Potency [8]: inactive
- Potency [9]: inactive
- Potency [10]: 61.3 µM (active)
- Potency [11]: inactive

SMILES: COc1cccc2c1C(=O)c1c(O)c3c(c(O)c1C2=O)C[C@@](O)(C(C)=O)C[C@@H]3O[C@H]1C[C@H](N)[C@H](O)[C@H](C)O1
- Potency [2]: inactive
- Potency [12]: inactive
- Potency [3]: inactive
- Potency [4]: inactive
- Potency [5]: inactive
- outcome [6]: inactive
- Potency [7]: 1.09 µM (active) and 2.66 µM (active)
- Potency [8]: 1.38 µM (active) and 1.33 µM (active)
- Potency [13]: 21.8 µM (active) and 9.44 µM (active)
- Potency [9]: 4.89 µM (active) and 6.68 µM (active)
- Potency [14]: 30.8 µM (active) and 4.22 µM (active)
- max activation [15]: -7.89%

SMILES: CC(C)(C)c1csc(-c2cc3cc(OCc4ccccc4CC(=O)O)ccc3o2)n1
- Potency [1]: 43.3 µM (active)
- Potency [3]: inactive
- Potency [4]: inactive
- Potency [5]: inactive
- outcome [6]: inactive
- Potency [7]: 61.1 µM (active)
- Potency [8]: inactive
- Potency [13]: 61.1 µM (active)
- Potency [9]: inactive
- Potency [14]: 68.6 µM (active)
- Potency [10]: 61.1 µM (active)
- Potency [11]: inactive
- Potency [16]: inactive

SMILES: CCCCCCC1CCCC(=O)O1 (stereo not drawn)
- Potency [2]: inactive
- Potency [12]: inactive
- Potency [3]: inactive
- Potency [4]: inactive
- Potency [5]: inactive
- Potency [7]: inactive
- Potency [8]: inactive
- Potency [13]: inactive
- Potency [9]: inactive
- Potency [14]: inactive
- Potency [16]: inactive

SMILES: CCO[Si](OCC)(OCC)OCC
- Potency [2]: inactive
- Potency [12]: inactive
- Potency [3]: inactive
- Potency [4]: inactive
- Potency [7]: inactive
- Potency [8]: inactive
- Potency [13]: inactive
- Potency [9]: inactive
- Potency [14]: inactive
- Potency [10]: inactive
- Potency [11]: inactive
- Potency [16]: inactive

SMILES: O=C1CCc2ccc(OCCCCN3CCN(c4cccc(Cl)c4Cl)CC3)cc2N1
- Potency [5]: inactive
- outcome [6]: inactive
- Potency [7]: 16.8 µM (active)
- Potency [8]: inactive
- Potency [13]: 21.1 µM (active)
- Potency [9]: inactive
- Potency [14]: 23.7 µM (active)
- max activation [15]: -4.05%

SMILES: C#CC1(O)CC[C@H]2[C@@H]3CCC4=CCCC[C@@H]4[C@H]3CC[C@@]21C (stereo partly drawn)
- Potency [17]: 0.486 µM (active)
- Potency [3]: inactive
- Potency [18]: inactive
- Potency [5]: inactive
- Potency [13]: 61.1 µM (active) and 26.6 µM (active)
- Potency [9]: inactive
- max activation [15]: -0.183%
- Potency [11]: inactive

SMILES: Cc1ccc(O)c(N)c1
- Potency [2]: inactive
- Potency [3]: inactive
- Potency [4]: inactive
- Potency [18]: inactive
- Potency [5]: inactive
- outcome [6]: inactive
- Potency [8]: inactive
- Potency [13]: 61.2 µM (active)
- Potency [9]: inactive
- Potency [14]: inactive
- Potency [10]: 48.6 µM (active)
- Potency [11]: 35.6 µM (active)
- Potency [16]: 35.6 µM (active)

SMILES: CC1(C)[C@@H](O)CC[C@]2(C)[C@H]3C(=O)C=C4[C@@H]5C[C@@](C)(C(=O)O)CC[C@]5(C)CC[C@@]4(C)[C@]3(C)CC[C@@H]12
- Potency [1]: 60.4 µM (active)
- Potency [2]: inactive
- Potency [3]: inactive
- Potency [4]: inactive
- Potency [5]: inactive
- Potency [7]: inactive
- Potency [9]: inactive
- Potency [10]: inactive
- max activation [15]: 1.62%
- Potency [19]: inactive
- Potency [20]: inactive
- Potency [11]: inactive
- Potency [16]: inactive

SMILES: CN(C)[C@@H](CCOc1cccc2ccccc12)c1ccccc1
- Potency [17]: inactive
- Potency [4]: inactive
- Potency [18]: inactive
- Potency [5]: inactive
- outcome [6]: inactive
- Potency [9]: inactive
- Potency [11]: 0.871 µM (active)
- Potency [16]: 0.977 µM (active)

SMILES: FC(F)(F)c1cccc(Cl)c1
- Potency [12]: inactive
- Potency [3]: inactive
- Potency [4]: inactive
- Potency [7]: inactive
- Potency [8]: inactive
- Potency [13]: inactive
- Potency [9]: inactive
- Potency [14]: inactive
- Potency [10]: inactive
- Potency [11]: inactive

SMILES: CC1=CCC(=C(C)C)CC1
- Potency [1]: inactive
- Potency [2]: inactive
- Potency [12]: inactive
- Potency [3]: inactive
- Potency [4]: inactive
- Potency [18]: inactive
- Potency [7]: inactive
- Potency [8]: inactive
- Potency [13]: inactive
- Potency [9]: inactive
- Potency [14]: inactive
- Potency [10]: 43.3 µM (active)
- Potency [11]: inactive
- Potency [16]: 79.6 µM (active)

SMILES: Oc1cc(Cl)cc(Cl)c1Cl
- Potency [2]: inactive
- Potency [3]: inactive
- Potency [18]: inactive
- Potency [9]: inactive
- Potency [16]: inactive

SMILES: O=C(O)[C@H](O)[C@@H](O)[C@H](O[C@@H]1O[C@H](CO)[C@H](O)[C@H](O)[C@H]1O)[C@H](O)CO
- Potency [2]: inactive
- Potency [12]: inactive
- Potency [3]: inactive
- Potency [4]: inactive
- Potency [18]: inactive
- Potency [5]: inactive
- outcome [6]: inactive
- Potency [7]: inactive
- Potency [8]: inactive
- Potency [13]: inactive
- Potency [9]: inactive
- Potency [14]: inactive
- Potency [10]: inactive
- Potency [11]: inactive
- Potency [16]: inactive
